Assay results from PubChem BioAssay (EPA / NIEHS).
Activity calls are given as the source filed them. Rule for the calls: active = hit-call score of the fitted dose curve at least 0.9, where 1 is the maximum; inactive = score below 0.9.

Legend:
Conditions in all cases: mRNA level, 48 h; actives raise or lower the signal
[1] = read-out: Insulin-like growth factor-binding protein 1 (IGFBP1), IGFBP1 (gene 3484); test: LTEA_HepaRG_IGFBP1: Life Technologies and Expression Analysis (LTEA) Assay for Insulin-like growth factor-binding protein 1 (IGFBP1) using HepaRG (AID 2283508)
How it was run: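 qRT-PCR mRNA read-out (TaqMan, Fluidigm array), normalised to three housekeeping genes; HepaRG cells, 48 h exposure, 8-pt half-log series from 100 uM, 0.5% DMSO vehicle; bidirectional curve fit vs DMSO baseline.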

[2] = read-out: Interleukin 6 (IL6), IL6 (gene 3569); test: LTEA_HepaRG_IL6: Life Technologies and Expression Analysis (LTEA) Assay for Interleukin 6 (IL6) using HepaRG (AID 2283509)
How it was run: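 Changes in IL6 mRNA, up or down relative to 0.5% DMSO controls, were derived from concentration-response curves in human HepaRG cells treated for 48 h at up to 100 uM, with ACTB, GAPDH and POLR2A as normalizers.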

[3] = read-out: Interleukin 6 Receptor (IL6R), IL6R (gene 3570); test: LTEA_HepaRG_IL6R: Life Technologies and Expression Analysis (LTEA) Assay for Interleukin 6 Receptor (IL6R) using HepaRG (AID 2283510)
How it was run: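 Cells were thawed, plated and cultured 48 h, then medium was changed to serum-free induction medium. Chemicals were added in duplicate (100 uM top, half-log steps, 0.5% DMSO) for 48 h. Lysates were analyzed by qRT-PCR for IL6R expression.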

[4] = read-out: Potassium channel subfamily K member 1 (KCNK1), KCNK1 (gene 3775); test: LTEA_HepaRG_KCNK1: Life Technologies and Expression Analysis (LTEA) Assay for Potassium channel subfamily K member 1 (KCNK1) using HepaRG (AID 2283511)
How it was run: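 Human HepaRG cultures receive test chemicals for 48 h in 0.5% DMSO, top concentration 100 uM with half-log dilutions. Induction or suppression of KCNK1 mRNA relative to DMSO is derived by bidirectional fitting of qRT-PCR data.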

[5] = read-out: Keratin 19 (KRT19), KRT19 (gene 3880); test: LTEA_HepaRG_KRT19: Life Technologies and Expression Analysis (LTEA) Assay for Keratin 19 (KRT19) using HepaRG (AID 2283512)
How it was run: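 HepaRG, 48 h chemical exposure, 8-pt half-log CRC from 100 uM, 0.5% DMSO vehicle, duplicates. Readout: TaqMan qRT-PCR of KRT19 mRNA, housekeeping-normalized (ACTB/GAPDH/POLR2A). Bidirectional fit vs DMSO baseline.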

[6] = read-out: JUN Transcription Factor, JUN (gene 3725); test: LTEA_HepaRG_JUN: Life Technologies and Expression Analysis (LTEA) Assay for JUN Transcription Factor using HepaRG (AID 2283513)
How it was run: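 Read-out is JUN transcript level by TaqMan qRT-PCR, normalized to ACTB, GAPDH and POLR2A, after 48 h chemical treatment of HepaRG cells. Concentration-response spanned eight half-log points up to 100 uM in 0.5% DMSO.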

[7] = read-out: Lipase C (LIPC), LIPC (gene 3990); test: LTEA_HepaRG_LIPC: Life Technologies and Expression Analysis (LTEA) Assay for Lipase C (LIPC) using HepaRG (AID 2283514)
How it was run: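 In this multiplexed gene-expression screen, human HepaRG cultures received test chemicals for 48 h across eight concentrations with 100 uM highest, in duplicate. Values reflect LIPC mRNA induction or suppression versus DMSO vehicle, from normalized qRT-PCR.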

[8] = read-out: Lipoprotein lipase (LPL), LPL (gene 4023); test: LTEA_HepaRG_LPL: Life Technologies and Expression Analysis (LTEA) Assay for Lipoprotein lipase (LPL) using HepaRG (AID 2283515)
How it was run: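 Concentration-response testing used half-log steps from 100 uM in 0.5% DMSO on human HepaRG cells, 48 h, duplicate wells. Phenobarbital 1 mM served as induction control; LPL mRNA was normalized to ACTB, GAPDH, POLR2A.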

[9] = read-out: MicroRNA 122 (MIR122), gene 406906; test: LTEA_HepaRG_MIR122: Life Technologies and Expression Analysis (LTEA) Assay for MicroRNA 122 (MIR122) using HepaRG (AID 2283516); note: the transcript read is the microRNA miR-122
How it was run: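 Human liver HepaRG cultures receive test chemicals for 48 h at eight half-log concentrations from 100 uM. Expression is quantified by qRT-PCR with ACTB/GAPDH/POLR2A normalization and fitted bidirectionally against 0.5% DMSO.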

[10] = read-out: matrix metalloproteinase-10 (MMP10), MMP10 (gene 4319); test: LTEA_HepaRG_MMP10: Life Technologies and Expression Analysis (LTEA) Assay for matrix metalloproteinase-10 (MMP10) using HepaRG (AID 2283517)
How it was run: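 In differentiated HepaRG cultures kept in 0.5% DMSO, test chemicals act for 48 h over an eight-point range with a top dose of 100 uM. Expression is then quantified by TaqMan RT-PCR against ACTB, GAPDH and POLR2A.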

MYC, MYC (gene 4609) = test: LTEA_HepaRG_MYC: Life Technologies and Expression Analysis (LTEA) Assay for MYC using HepaRG (AID 2283518)
How it was run: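 qRT-PCR read-out of MYC transcript (Fluidigm TaqMan, housekeeping-normalized) after 48 h chemical exposure of HepaRG cells; eight concentrations, top 100 uM, half-log steps. Bidirectional curve fitting against 0.5% DMSO vehicle baseline.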

[11] = read-out: matrix metalloproteinase-3 (MMP3), MMP3 (gene 4314); test: LTEA_HepaRG_MMP3: Life Technologies and Expression Analysis (LTEA) Assay for matrix metalloproteinase-3 (MMP3) using HepaRG (AID 2283519)
How it was run: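 Human liver HepaRG cultures received chemicals (top concentration 100 uM, 0.5% DMSO) for 48 h in duplicate. MMP3 mRNA induction or loss was then assessed via TaqMan qRT-PCR with housekeeping-gene normalisation.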

[12] = read-out: Paternally Expressed 10 (PEG10), PEG10 (gene 23089); test: LTEA_HepaRG_PEG10: Life Technologies and Expression Analysis (LTEA) Assay for Paternally Expressed 10 (PEG10) using HepaRG (AID 2283520)
How it was run: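 Human HepaRG cultures are dosed for 48 h across an eight-point half-log series starting at 100 uM, with 0.5% DMSO as vehicle and baseline. Gain or loss of PEG10 transcript is measured by qRT-PCR and fitted in both directions.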

[13] = read-out: Protein phosphatase 2A (PPP2R4), PTPA (gene 5524); test: LTEA_HepaRG_PPP2R4: Life Technologies and Expression Analysis (LTEA) Assay for Protein phosphatase 2A (PPP2R4) using HepaRG (AID 2283522)
How it was run: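 Cells were plated, cultured 48 h, switched to serum-free induction medium, then dosed for 48 h (8 points, max 100 uM, 0.5% DMSO). RNA was isolated and PPP2R4 expression measured by TaqMan qRT-PCR.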

[14] = read-out: Phosphatase and tensin (PTEN), PTEN (gene 5728); test: LTEA_HepaRG_PTEN: Life Technologies and Expression Analysis (LTEA) Assay for Phosphatase and tensin (PTEN) using HepaRG (AID 2283523)
How it was run: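 Expression of PTEN is quantified in the human liver line HepaRG following two days of dosing (top concentration 100 uM, half-log dilutions, 0.5% DMSO). Values derive from bidirectional curve fitting relative to DMSO controls.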

[15] = read-out: solute carrier (SLC22A1), SLC22A1 (gene 6580); test: LTEA_HepaRG_SLC22A1: Life Technologies and Expression Analysis (LTEA) Assay for solute carrier (SLC22A1) using HepaRG (AID 2283524)
How it was run: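 Transcript induction or suppression of SLC22A1 in human HepaRG cultures is scored after 48 h chemical treatment, with DMSO (0.5%) as baseline for bidirectional fitting. Concentrations span eight half-log points topping at 100 uM.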

[16] = read-out: Pyruvate Dehydrogenase Kinase 4 (PDK4), PDK4 (gene 5166); test: LTEA_HepaRG_PDK4: Life Technologies and Expression Analysis (LTEA) Assay for Pyruvate Dehydrogenase Kinase 4 (PDK4) using HepaRG (AID 2283525)
How it was run: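 Eight-point, half-log concentration series (max 100 uM, 0.5% DMSO) applied to differentiated HepaRG cells for 48 h in duplicate. Endpoint: PDK4 mRNA induction or repression by qRT-PCR against DMSO baseline.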

[17] = read-out: NAD(P)H dehydrogenase [quinone] 1 (NQO1), NQO1 (gene 1728); test: LTEA_HepaRG_NQO1: Life Technologies and Expression Analysis (LTEA) Assay for NAD(P)H dehydrogenase [quinone] 1 (NQO1) using HepaRG (AID 2283526)
How it was run: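 Transcript induction or suppression is quantified by qRT-PCR in human HepaRG liver cells dosed for 48 hours. Eight half-log concentrations topping at 100 uM are used, with 0.5% DMSO as vehicle and baseline.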

[18] = read-out: Nuclear factor erythroid 2-related factor 2 (Homo sapiens) (UniProt Q16236); test: LTEA_HepaRG_NFE2L2: Life Technologies and Expression Analysis (LTEA) Assay for Nuclear factor erythroid 2-related factor 2 (NFE2L2) Transcription Factor using HepaRG (AID 2283527);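 note: TaqMan qRT-PCR transcript level normalised to ACTB GAPDH and POLR2A housekeeping genes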
How it was run: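 Human liver HepaRG line treated in duplicate for 48 h with an eight-point series topping at 100 uM. Gene expression of NFE2L2 by qRT-PCR, bidirectionally fitted against the vehicle control.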

[19] = read-out: succinate dehydrogenase complex iron sulfur subunit B (SDHB), SDHB (gene 6390); test: LTEA_HepaRG_SDHB: Life Technologies and Expression Analysis (LTEA) Assay for succinate dehydrogenase complex iron sulfur subunit B (SDHB) using HepaRG (AID 2283528)
How it was run: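 HepaRG cells (~100,000/well, plated 48 h) exposed in duplicate for 48 h in serum-free induction medium to 8-point half-log series from 100 uM in 0.5% DMSO; mRNA by qRT-PCR normalised to ACTB, GAPDH, POLR2A; bidirectional fit versus DMSO.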

Measured: outcome

Sequence of Nuclear factor erythroid 2-related factor 2 (Homo sapiens) (Q16236 whole entry, looked up): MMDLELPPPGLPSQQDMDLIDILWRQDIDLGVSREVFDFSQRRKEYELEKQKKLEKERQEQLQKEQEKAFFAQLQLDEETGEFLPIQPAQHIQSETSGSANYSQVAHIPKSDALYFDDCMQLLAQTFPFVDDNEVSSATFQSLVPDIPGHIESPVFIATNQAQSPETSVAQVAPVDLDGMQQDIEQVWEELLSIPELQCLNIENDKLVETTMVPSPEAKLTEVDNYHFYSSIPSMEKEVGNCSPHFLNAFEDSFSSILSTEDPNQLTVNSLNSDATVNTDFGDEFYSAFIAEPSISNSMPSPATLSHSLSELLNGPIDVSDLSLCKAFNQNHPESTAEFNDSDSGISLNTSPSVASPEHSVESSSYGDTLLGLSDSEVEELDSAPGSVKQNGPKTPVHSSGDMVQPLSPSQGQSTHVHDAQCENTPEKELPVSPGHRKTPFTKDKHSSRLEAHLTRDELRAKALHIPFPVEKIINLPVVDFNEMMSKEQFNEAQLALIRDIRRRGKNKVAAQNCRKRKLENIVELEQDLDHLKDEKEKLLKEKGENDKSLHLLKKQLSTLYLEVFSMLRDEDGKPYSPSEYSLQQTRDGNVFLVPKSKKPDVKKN

N#CCCCCC#N
inactive: all assays above

O=[N+]([O-])c1ccc(Cl)cc1
inactive: all assays above

O=C(CCl)c1ccccc1
inactive: all assays above
